TrxR1 inh: qHTS Assay for Inhibitors of Mammalian Selenoprotein Thioredoxin Reductase 1 (TrxR1): qHTS. recombinant rTrxR1, NADPH fluorescence consumption, selenite substrate. Potency, µM (doses to about 114 µM), usual class: inhibitors. 390,000 compounds, 1% hits; further: nearly all actives have a fitted effect of over 65% in size
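Rat TrxR1 (90 nM in the dispensed reagent) was pre-reduced with 400 uM NADPH for 5 min at room temperature, then incubated with compound for 15 min. After 400 uM selenite was added, NADPH fluorescence (Ex 340/Em 450 nm) was followed for 8 min.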
IDH1 R132H inh: qHTS for Inhibitors of mutant isocitrate dehydrogenase 1 (IDH1): qHTS; Isocitrate dehydrogenase [NADP] cytoplasmic (Homo sapiens), O75874; IDH1-R132H enzyme, NADPH consumption, diaphorase/resazurin fluorescence; Potency, µM (top dose mostly 76.6 µM), hits mostly inhibitors; 390,000 compounds, 0.093% hits; AID 602179, 2012; further: nearly all actives have a fitted effect of over 65% in size
Target sequence (O75874 whole entry R132H, stated change not applied): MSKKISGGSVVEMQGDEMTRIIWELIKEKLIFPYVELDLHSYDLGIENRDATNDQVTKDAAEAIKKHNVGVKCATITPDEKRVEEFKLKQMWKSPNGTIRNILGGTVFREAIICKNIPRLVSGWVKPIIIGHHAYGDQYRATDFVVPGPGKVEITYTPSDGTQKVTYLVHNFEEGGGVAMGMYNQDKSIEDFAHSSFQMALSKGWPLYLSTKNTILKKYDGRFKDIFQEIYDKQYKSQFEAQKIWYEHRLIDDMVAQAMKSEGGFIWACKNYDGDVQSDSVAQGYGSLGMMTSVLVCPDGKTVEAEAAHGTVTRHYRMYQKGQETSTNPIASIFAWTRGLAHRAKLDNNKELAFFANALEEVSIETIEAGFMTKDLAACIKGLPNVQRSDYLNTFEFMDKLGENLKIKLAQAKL
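IDH1-R132H (0.5 ug/mL dispensed) in pH 7.5 Tris buffer was preincubated 30 min with compound, then given a substrate mix of 0.016 mM NADPH and 2 mM alpha-KG for 80 min at room temperature; remaining NADPH was read by diaphorase/resazurin fluorescence.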
GALK inhibitor: qHTS Assay for Inhibitors of Human Galactokinase (GALK) | Purified GALK, Kinase-Glo residual ATP luminescence | Potency, µM (doses to about 57.5 µM), usual class: inhibitors | 270,000 compounds, 0.007% hits
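Compounds were pin-transferred into ATP buffer (35 uM final), then GALK plus galactose (5 nM, 100 uM final) was added. After 1 h at room temperature, Kinase-Glo Plus was added and luminescence read after 10 min.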
PKM2 act: qHTS Assay for Activators of Human Muscle isoform 2 Pyruvate Kinase. 260,000 compounds, 0.34% hits. purified PKM2, Kinase-Glo ATP luminescence, activation; response scale: 0% is enzyme alone, no compound. Potency, µM (doses to about 57.5 µM), usual class: activators. Pyruvate kinase PKM (Homo sapiens), P14618; further: nearly all actives have a fitted effect of over 55% in size
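ATP formation by purified human PK-M2, quantified via coupled luciferase luminescence after 1 h at room temperature with 0.1 mM ADP and 0.5 mM PEP final.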
Anesthetic bind: qHTS Assay for Identification of Novel General Anesthetics | Potency, µM (doses to about 77.5 µM), usual class: inhibitors | Ferritin light chain (Equus caballus), P02791 | 350,000 compounds, 0.074% hits | apoferritin/1-aminoanthracene competitive binding, fluorescence | AID 485281, 2010; further: nearly all actives have a fitted effect of over 20% in size
Target sequence (P02791 2-175 limits assumed): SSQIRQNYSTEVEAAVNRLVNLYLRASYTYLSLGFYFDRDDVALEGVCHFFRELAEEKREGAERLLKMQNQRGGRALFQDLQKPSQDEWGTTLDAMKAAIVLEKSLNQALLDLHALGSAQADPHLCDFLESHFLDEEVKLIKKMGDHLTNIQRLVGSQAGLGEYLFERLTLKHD
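Horse-spleen apoferritin (10 uM) in 50% saturated 1-aminoanthracene in PBS was incubated 10 min at room temperature with compound. Fluorescence (ex 380, em 535 nm) was normalized to free and bound 1-AMA, with concentration-response fitted by a four-parameter Hill equation.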
TrxR1 substrate: qHTS Assay for Substrates of Mammalian Selenoprotein Thioredoxin Reductase 1 (TrxR1): qHTS; purified TrxR1 substrate turnover, NADPH consumption readout; Potency, µM (highest dose often 114 µM); 390,000 compounds, 0.01% hits; AID 588456, 2011; further: nearly all actives have a fitted effect of over 50% in size
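Rat TrxR1, dispensed at 90 nM, was prereduced with 400 uM NADPH (final) for 5 min at ~22 deg C, then incubated with compound 15 min before 400 uM selenite. A first-read NADPH fluorescence drop versus no-compound background flagged substrates.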
Numbers stand for hits; i = inactive; ? = inconclusive; nt = no result given; [ ] = another dose, or the depositor's remark. The list is not random: actives were taken first. Their share in the collection is about 1.3%. The call rests on the fitted dose curve; in most records, active means well fitted curve in the direction sought with a large enough effect; inconclusive means small, poorly fitted or top-dose-only effect, or another doubt; inactive means no such curve, though single readings can be large; an effect the other way counts as inactive or inconclusive.

SMILES	TrxR1 inh	IDH1 R132H inh	GALK inhibitor	PKM2 act	Anesthetic bind	TrxR1 substrate
CC/C(=C(/c1ccccc1)c1ccc(OCCN(C)C)cc1)c1ccccc1	nt	nt	nt	nt	i	nt
O=C(O)CCc1ccc(-c2ccc(Cl)cc2)o1	18µM	i	i	?	i	i
CCOc1ccc(CC2NCCc3cc(OCC)c(OCC)cc32)cc1OCC (configuration not stated)	50µM	i	i	i	i	i
CCOC(=O)c1c(N)c2cc([N+](=O)[O-])ccc2n1C	i	i	i	i	i	i
Cc1ccc(-c2cc(C(=O)Nc3ccccc3C)c3ccccc3n2)o1	?	i	i	?	i	i
N#Cc1c(-c2ccncc2)c2c([nH]c1=S)CCCC2	?	i	i	i	i	i
COc1cccc(C(=O)NC(=S)Nc2ccc(N3CCCC3)cc2)c1	i	i	i	i	?	i
CCOC(=O)c1nnn(-c2ccc([N+](=O)[O-])cc2[N+](=O)[O-])c1C	i	i	i	i	i	i
CC[C@]1(c2ccccc2)C(=O)N(C(=O)OC)N1C(=O)OC	?	i	nt	i	i	i
Cc1ccccc1C(=O)NC(=S)Nc1ccc(N2CCOCC2)cc1	56µM	i	i	nt	i	i
COc1ccc(C(=O)NC(=S)Nc2ccc(S(=O)(=O)Nc3cc(OC)nc(OC)n3)cc2)cc1	56µM	i	i	i	i	i
Cc1cccc(NC(=S)NC(=O)C2CC2)c1	nt	nt	i	i	22µM	nt
CNC(=O)c1nnsc1S(=O)(=O)c1ccc(Cl)cc1	0.28µM	i	i	nt	?	i
O=C(O)Cc1sc(N/N=C\c2ccncc2)nc1-c1ccccc1	3.16µM	i	i	i	i	i
COc1ccc(-c2c(-c3ccc4c(c3)OCO4)noc2-c2ccsc2)cn1	i	nt	nt	nt	nt	i
CCOC(=O)C1=NN(N=O)C2(CC(=O)N(c3cc(C)cc(C)c3)C2=O)C1 (configuration not stated)	16µM	i	i	i	i	i
Cc1ccc(C(=O)N/C(=C/c2ccco2)C(=O)NCC2CCCO2)cc1 (configuration not stated)	?	i	i	i	i	i
CC1=NOC(=O)/C1=C/c1ccc(O)c(Br)c1	?	i	i	nt	i	i
COc1ccc(C(=O)c2ccc(OC)c(Br)c2)cc1Br	40µM	i	nt	i	i	i
O=C(NCCCO)c1ccc2nc(-c3ccco3)c(-c3ccco3)nc2c1	2.8µM	i	i	i	i	i
CC1Cc2ccccc2N1C(=O)CSc1ccccc1 (configuration not stated)	i	i	i	i	6.3µM	i
C/C=C1\COC(C(=O)NCc2cccc(OC)c2OC)(C(F)(F)F)C=C1C=C(C)C (configuration not stated)	i	nt	nt	nt	i	i
N#Cc1nc(N2CCCC2)nc(N(c2ccccc2)c2ccccc2)n1	i	nt	nt	nt	nt	i[0.0914 µM]
Cc1cc(=O)n(CC(=O)N2CCN(c3ccc(F)cc3)CC2)c2c1c(C)nn2C	i	i	nt	nt	i	i
O=C(Cn1sc2ccccc2c1=O)NC12CC3CC(CC(C3)C1)C2	i	i	i	i	15.8µM	i
SMILES	TrxR1 inh	IDH1 R132H inh	GALK inhibitor	PKM2 act	Anesthetic bind	TrxR1 substrate
Cc1ccc(N=Cc2cccc(O)c2O)c(C)c1	32µM	nt	i	13µM	?	i
COC(=O)c1cc2sc(Cl)cc2n1CC(=O)Nc1cc(C)cc(C)c1	i	i	nt	nt	i	i
CCC(=O)N1c2ccccc2CC1C(=O)NCCc1ccccc1OC (configuration not stated)	i	i	nt	nt	i	i
O=c1c(Cl)c(NCCCO)cnn1-c1nc2ccccc2[nH]1	3.5µM	i	i	i	i	i
COc1ccc(C2=CC(=O)N(Nc3ccccc3)C2=O)cc1	?	i	i	i	?	i
CN(C)CCC(=O)c1cccc(Br)c1	0.316µM	i	i	i	i	i
O=C(NCc1ccco1)c1ccccc1-c1ccccc1	i	i	i	i	i	i
C1=C(c2ccccc2)CCN(c2nc3ccccc3n3cnnc23)C1	4µM	i	i	i	i	i
O=C(CN1CCCCCC1)Nc1ccccc1F	i	i	i	i	i	i
CCOC(=O)c1c(-c2ccc(C)o2)csc1NC(=S)NC(=O)c1ccccc1Br	i	i	i	3.16µM	i	i
C=CCOc1ccccc1CN(C(=O)CCl)c1ccc2c(c1)OCO2	20µM	i	i	i	i	i
COCC1CCN(Cc2c(C(=O)N3CCc4ccccc4C3)nc3ccc(Cl)cn23)C1 (configuration not stated)	16µM	i	i	i	i	i
COc1ccc(OCC(=O)N2CCN(S(=O)(=O)c3ccccc3[N+](=O)[O-])CC2)cc1	i	i	i	7.94µM	i	i
CC(C)(C)c1ccc(-c2nc(S(=O)(=O)c3ccccc3)c(N3CCOCC3)o2)cc1	i	nt	nt	nt	i	i
COc1cc2nc(N3CCOCC3)nc(NC3CCN(Cc4ccccc4)CC3)c2cc1OC	i	nt	nt	nt	nt	i
CCOC(=O)c1c(-c2ccc(C)o2)csc1NC(=S)NC(=O)c1cccs1	i	i	i	?	i	i
O=C(Nc1ccccc1)c1nc[nH]c1C(=O)O	i	i	nt	nt	i	i
COC(=O)c1ccc(NC(=O)CN2CCCN(Cc3ccc(Cl)cc3)S2(=O)=O)cc1	i	i	nt	nt	i	i
C#CCOCCOCCOCCNc1nc(N2CCN(C(=O)CCCCCCCCCCNC(=O)[C@H](CCCCN)n3cc(CCO)nn3)CC2)nc(N2CCN(C(=O)CCCCCCCCCCNC(=O)[C@@H]([C@H](C)O)n3cc(C)nn3)CC2)n1	50µM	i	nt	nt	nt	i
Cc1ccc2[nH]c3c(=O)n(CC(=O)N4CCN(C)CC4)ncc3c2c1	35µM	i	i	nt	i	i
CCC(C(=O)Nc1ccc(C(=O)OC)cc1)n1nc(-c2ccc(C)c(C)c2)ccc1=O (configuration not stated)	i	i	nt	nt	i	i
COc1ccc(CC(=O)n2[nH]c(=O)ccc2=O)cc1OC	3.5µM	i	i	8.9µM	i	i

Source: PubChem (National Center for Advancing Translational Sciences (NCATS))
